Results as given in publication PMC5700166.
Where a chain is given by its changes, count along the chain named.

Experiments:
Assay in all cases: protein-binding microarray (PBM); PBM: ~300 nM protein, 6 mM HEPES pH 7.8, 80 mM KCl, 0.5 mM EDTA, 0.5 mM EGTA, 6% glycerol, 35 ng/ul poly-dIdC, 1% milk, 1 h, room temperature; Ap Aiptasia and Nv Nematostella (sea anemones) / Co Capsaspora / Aq Amphimedon (sponge) / Dm Drosophila / Hu human; RHD is the Rel homology domain; high values mean tight binding
Conditions in all cases: dsDNA, one strand shown
GST-Ap-NF-kB RHD = molecular target: T1, GST-Ap-NF-kB RHD (Exaiptasia pallida (Aiptasia), UniProt A0A913YAJ5 2-422)
T1 sequence: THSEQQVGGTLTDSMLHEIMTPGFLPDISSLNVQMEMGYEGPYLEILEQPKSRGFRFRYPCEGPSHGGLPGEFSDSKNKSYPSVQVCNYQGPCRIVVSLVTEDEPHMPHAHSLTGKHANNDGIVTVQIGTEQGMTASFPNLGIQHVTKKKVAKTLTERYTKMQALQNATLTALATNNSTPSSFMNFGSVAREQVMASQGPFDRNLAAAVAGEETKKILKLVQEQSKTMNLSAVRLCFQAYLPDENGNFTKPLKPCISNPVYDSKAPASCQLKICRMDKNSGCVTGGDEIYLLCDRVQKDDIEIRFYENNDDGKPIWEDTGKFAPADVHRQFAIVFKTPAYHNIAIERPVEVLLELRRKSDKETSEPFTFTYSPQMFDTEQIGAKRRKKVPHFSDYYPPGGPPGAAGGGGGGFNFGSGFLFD

[1] = molecular target: T2, GST-Nv-NF-kB (Cys allele) (Nematostella vectensis, UniProt E5G601 2-411)
T2 sequence: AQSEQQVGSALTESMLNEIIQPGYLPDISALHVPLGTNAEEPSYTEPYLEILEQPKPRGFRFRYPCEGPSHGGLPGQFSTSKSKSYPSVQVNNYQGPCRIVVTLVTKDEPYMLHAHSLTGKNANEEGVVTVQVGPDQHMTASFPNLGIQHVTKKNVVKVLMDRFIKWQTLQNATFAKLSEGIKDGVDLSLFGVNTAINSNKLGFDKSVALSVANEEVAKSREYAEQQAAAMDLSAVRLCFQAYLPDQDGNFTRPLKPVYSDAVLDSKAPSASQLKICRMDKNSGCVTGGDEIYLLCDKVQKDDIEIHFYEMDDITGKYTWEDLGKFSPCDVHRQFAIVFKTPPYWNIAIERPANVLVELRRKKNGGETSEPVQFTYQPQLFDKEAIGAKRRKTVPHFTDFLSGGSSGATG

[2] = molecular target: T3, GST-Nv-NF-kB (Ser allele) (Nematostella vectensis, UniProt A7UNT2 2-411)
T3 sequence: T2 sequence with Q21R, C66S, S207N, E215Q, V217A, E225K, A268E, D399E

GST-Co-NF-kB = molecular target: T4, GST-Co-NF-kB (Capsaspora owczarzaki, UniProt F1ARL5 200-546)
T4 sequence: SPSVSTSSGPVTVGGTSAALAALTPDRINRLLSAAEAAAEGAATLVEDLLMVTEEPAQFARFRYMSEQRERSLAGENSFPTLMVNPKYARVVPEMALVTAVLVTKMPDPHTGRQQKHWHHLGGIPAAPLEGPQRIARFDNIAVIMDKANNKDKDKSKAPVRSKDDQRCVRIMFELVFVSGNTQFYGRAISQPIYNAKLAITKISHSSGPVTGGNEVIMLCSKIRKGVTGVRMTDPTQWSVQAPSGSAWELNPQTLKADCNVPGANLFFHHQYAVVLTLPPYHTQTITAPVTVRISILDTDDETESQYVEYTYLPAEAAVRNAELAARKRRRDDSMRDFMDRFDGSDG

GST-Dm-Relish = molecular target: T5, GST-Dm-Relish (Drosophila melanogaster, UniProt Q94527 99-473)
T5 sequence: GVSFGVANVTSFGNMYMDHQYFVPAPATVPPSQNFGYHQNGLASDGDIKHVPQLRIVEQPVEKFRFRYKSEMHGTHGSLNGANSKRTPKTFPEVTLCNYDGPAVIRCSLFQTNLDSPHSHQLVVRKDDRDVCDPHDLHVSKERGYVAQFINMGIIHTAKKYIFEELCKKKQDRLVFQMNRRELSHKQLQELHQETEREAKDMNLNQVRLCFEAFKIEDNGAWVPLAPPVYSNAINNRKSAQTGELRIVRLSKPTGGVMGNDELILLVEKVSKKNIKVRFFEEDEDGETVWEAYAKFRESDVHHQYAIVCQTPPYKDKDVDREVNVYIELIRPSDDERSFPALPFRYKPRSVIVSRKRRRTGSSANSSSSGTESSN

GST-Aq-NF-kB = molecular target: T6, GST-Aq-NF-kB (Amphimedon queenslandica, UniProt A9Y5G7 2-389)
T6 sequence: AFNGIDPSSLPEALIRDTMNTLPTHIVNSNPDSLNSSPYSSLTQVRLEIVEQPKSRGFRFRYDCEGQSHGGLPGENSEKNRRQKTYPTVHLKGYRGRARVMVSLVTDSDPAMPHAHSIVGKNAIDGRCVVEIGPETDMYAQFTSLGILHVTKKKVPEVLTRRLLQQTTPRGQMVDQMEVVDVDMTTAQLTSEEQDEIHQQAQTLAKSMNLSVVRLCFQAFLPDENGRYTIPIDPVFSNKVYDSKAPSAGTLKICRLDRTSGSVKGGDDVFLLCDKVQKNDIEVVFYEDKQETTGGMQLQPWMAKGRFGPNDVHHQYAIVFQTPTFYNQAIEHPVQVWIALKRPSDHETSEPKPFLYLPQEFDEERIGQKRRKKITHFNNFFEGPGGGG

GST-Hu-p50 = GST-Hu-p50 (Homo sapiens, UniProt P19838 7-356)
Sequence of GST-Hu-p50 (P19838 7-356): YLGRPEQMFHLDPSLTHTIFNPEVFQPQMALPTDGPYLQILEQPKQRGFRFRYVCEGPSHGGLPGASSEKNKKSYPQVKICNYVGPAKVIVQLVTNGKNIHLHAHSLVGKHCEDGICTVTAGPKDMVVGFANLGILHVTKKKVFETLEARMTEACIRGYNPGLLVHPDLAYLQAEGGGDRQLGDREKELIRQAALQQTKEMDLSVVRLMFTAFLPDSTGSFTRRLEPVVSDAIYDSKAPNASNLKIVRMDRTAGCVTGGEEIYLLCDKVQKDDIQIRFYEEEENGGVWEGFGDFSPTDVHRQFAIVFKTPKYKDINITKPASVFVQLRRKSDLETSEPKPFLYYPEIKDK

Row | Sequence | binding signal (GST-Ap-NF-kB RHD) [z-score] | binding signal [1] [z-score] | binding signal [2] [z-score] | binding signal (GST-Co-NF-kB) [z-score] | binding signal (GST-Dm-Relish) [z-score] | binding signal (GST-Aq-NF-kB) [z-score] | binding signal (GST-Hu-p50) [z-score]
1 | CCGATTAACATCAAATCTTCCCCTGATGTTAATCGGGTCTTGATTCGCTTGACGCTGCTG | 6.29 | 8.14 | 10.4 | 9.84 | 4.74 | 6.11 | 6.14
2 | CCGATTAACATCAAAAATACCCATGATGTTAATCGGGTCTTGATTCGCTTGACGCTGCTG | 4.63 | 6.47 | 6.31 | 2.49 | 5.48 | 5.67 | 5.58
3 | CCGATTAACATCACGGGGATTTCTGATGTTAATCGGGTCTTGATTCGCTTGACGCTGCTG | 9.25 | 9.87 | 10.8 | 5.27 | 9.88 | 7.52 | 7.58
4 | CCGATTAACATCAGGGGGGACGATGATGTTAATCGGGTCTTGATTCGCTTGACGCTGCTG | 5.01 | 4.55 | 4.5 | 5.85 | 3.77 | 4.63 | 3.85
5 | CCGATTAACATCAAATACCCCCTTGATGTTAATCGGGTCTTGATTCGCTTGACGCTGCTG | 8.01 | 6.1 | 6.79 | 4.41 | 6.19 | 6.04 | 5.85
6 | CCGATTAACATCAGGGGAATCACTGATGTTAATCGGGTCTTGATTCGCTTGACGCTGCTG | 8.92 | 8.19 | 8.51 | 6.78 | 10.6 | 7.41 | 6.51
7 | CCGATTAACATCAAACTCCCCCCTGATGTTAATCGGGTCTTGATTCGCTTGACGCTGCTG | 7.58 | 6.49 | 6.75 | 7.67 | 7.11 | 6.54 | 6.75
8 | CCGATTAACATCAAAAGTCCCCATGATGTTAATCGGGTCTTGATTCGCTTGACGCTGCTG | 7.92 | 7.91 | 7.59 | 3.45 | 8.38 | 7.23 | 6.84
9 | CCGATTAACATCAGGGGGATTCATGATGTTAATCGGGTCTTGATTCGCTTGACGCTGCTG | 8.54 | 7.43 | 8.48 | 5.63 | 7.41 | 6.1 | 7.07
10 | CCGATTAACATCAGGGAATCCCCTGATGTTAATCGGGTCTTGATTCGCTTGACGCTGCTG | 14.7 | 13.7 | 14.6 | 6.28 | 11 | 12.1 | 8.34
11 | CCGATTAACATCAAAATTCCCCATGATGTTAATCGGGTCTTGATTCGCTTGACGCTGCTG | 8.8 | 9.9 | 10.5 | 7.72 | 7.31 | 7.95 | 6.99
12 | CCGATTAACATCAGGGGGATATATGATGTTAATCGGGTCTTGATTCGCTTGACGCTGCTG | 6.45 | 5.67 | 6.14 | 6.72 | 4.91 | 5.58 | 5.49
13 | CCGATTAACATCAAAGCATCCCCTGATGTTAATCGGGTCTTGATTCGCTTGACGCTGCTG | 4.67 | 5.06 | 6.87 | 3.43 | 3.26 | 4.15 | 4.58
14 | CCGATTAACATCAATATTCCCCATGATGTTAATCGGGTCTTGATTCGCTTGACGCTGCTG | 7.4 | 8.39 | 8.19 | 8.46 | 3.77 | 5.97 | 5.88
15 | CCGATTAACATCAAAAACCCCCATGATGTTAATCGGGTCTTGATTCGCTTGACGCTGCTG | 9.51 | 8.21 | 9 | 3.93 | 9.82 | 7.68 | 7.91
16 | CCGATTAACATCAGGGGGTGGGATGATGTTAATCGGGTCTTGATTCGCTTGACGCTGCTG | 2.8 | 2.48 | 3.52 | 3.22 | 3.58 | 3.34 | 3.07
17 | CCGATTAACATCAGGGGGTCCACTGATGTTAATCGGGTCTTGATTCGCTTGACGCTGCTG | 4.33 | 2.44 | 2.96 | 1.99 | 7.96 | 4.83 | 3.28
18 | CCGATTAACATCAGGGGACCACCTGATGTTAATCGGGTCTTGATTCGCTTGACGCTGCTG | 4.71 | 3.46 | 2.99 | 2.22 | 6.1 | 4.66 | 3.71
19 | CCGATTAACATCAAACTTTCCCCTGATGTTAATCGGGTCTTGATTCGCTTGACGCTGCTG | 7.27 | 8.67 | 9.66 | 8.89 | 4.44 | 7.57 | 6.2
20 | CCGATTAACATCAAAACCCCCCCTGATGTTAATCGGGTCTTGATTCGCTTGACGCTGCTG | 8.72 | 6.19 | 6.72 | 6.13 | 9.97 | 7.1 | 6.53
21 | CCGATTAACATCAAGGGAGTTCCTGATGTTAATCGGGTCTTGATTCGCTTGACGCTGCTG | 4.53 | 4.56 | 2.92 | 1.22 | 5.02 | 5.71 | 3.7
22 | CCGATTAACATCAGAGCCCCCCCTGATGTTAATCGGGTCTTGATTCGCTTGACGCTGCTG | 4.71 | 3.96 | 3.31 | 3.1 | 4.58 | 4.2 | 3.47
23 | CCGATTAACATCAGGGGGACTAATGATGTTAATCGGGTCTTGATTCGCTTGACGCTGCTG | 5.06 | 4.36 | 4.4 | 4.79 | 2.76 | 4.27 | 3.8
24 | CCGATTAACATCACGGGTTTTCCTGATGTTAATCGGGTCTTGATTCGCTTGACGCTGCTG | 2.91 | 2.73 | 1.9 | 1.18 | 4.43 | 4.99 | 2.29
25 | CCGATTAACATCAAGTCCCCCCATGATGTTAATCGGGTCTTGATTCGCTTGACGCTGCTG | 5.62 | 4.07 | 3.94 | 6.53 | 4.21 | 4.39 | 3.78
